Screening results (PubChem)
Most compounds without a hit are left out; they make up all but 7.5% or so of the library.
Luc counter = Kinase-Glo luciferase inhibition (counter-screen). Q27757. Potency, µM (doses to about 38.3 µM), inactives show top-dose activity change, negative = inhibition, actives largely listed as inhibitors. AID 1379. Kinase-Glo luciferase, ATP luminescence, 8 min. 200,000 tested, 0.28% active; note: % is set by controls: 0 for no effect and ±100 for the full control effect; nearly all actives have a fitted effect of over 60% in size
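Light output from Kinase-Glo luciferase with luciferin and 10 uM ATP in 50 mM imidazole pH 7.2, KCl, MgCl2, Tween 20, BSA; compound pin-delivered, 8-min ambient incubation, then luminescence read.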
Rab9 prom act = activates the Rab9 promoter | Huh7 Rab9 promoter-luciferase reporter, luminescence, 24 h | Potency, µM (titrated, usually from 9.22 µM), inactives show at the highest dose activation, negative = inhibition, hits mostly activators | 320,000 tested, 2.8% active; note: % of control where 0% means no effect; nearly all actives have a fitted effect of over 60% in size
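Luminescence from Amplite-detected luciferase (10 minutes, ambient) reports Rab9 promoter activation. Before that, stable Rab9-luciferase Huh7 cells (1500/well, reduced-serum OP-MEM I plus 10% FBS) were exposed to compound for 24 hours at 37C.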
FLuc counter = inhibits or activates purified firefly luciferase, miR-21 counter-screen | P08659 | purified FLuc, Km substrates, luminescence inhibition | Potency, µM (highest dose often 57.5 µM), for the others: top-dose activity change, negative = inhibition, most hits filed as inhibitors | 360,000 tested, 6.9% active | AID 588342;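 note: plate controls were vehicle for no effect and reference inhibitor for full effect; nearly all actives have a fitted effect of over 55% in size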
Target sequence (P08659 whole entry, looked up): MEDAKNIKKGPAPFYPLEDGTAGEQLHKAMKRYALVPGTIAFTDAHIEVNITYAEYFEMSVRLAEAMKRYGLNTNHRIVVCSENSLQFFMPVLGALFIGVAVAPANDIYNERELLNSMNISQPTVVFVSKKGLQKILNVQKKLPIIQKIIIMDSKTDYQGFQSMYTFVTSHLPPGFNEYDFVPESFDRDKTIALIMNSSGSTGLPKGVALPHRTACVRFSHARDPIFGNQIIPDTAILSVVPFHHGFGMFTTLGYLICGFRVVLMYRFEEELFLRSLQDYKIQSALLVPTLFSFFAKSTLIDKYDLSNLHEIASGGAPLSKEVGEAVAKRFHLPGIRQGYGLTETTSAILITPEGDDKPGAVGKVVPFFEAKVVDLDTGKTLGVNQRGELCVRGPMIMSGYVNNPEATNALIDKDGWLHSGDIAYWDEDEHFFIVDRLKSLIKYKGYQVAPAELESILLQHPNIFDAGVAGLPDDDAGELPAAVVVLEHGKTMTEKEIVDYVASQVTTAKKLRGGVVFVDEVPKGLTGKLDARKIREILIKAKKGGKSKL
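Purified P. pyralis luciferase, 10 nM final, with Km-level 10 uM D-luciferin and 10 uM ATP in 50 mM Tris acetate pH 7.5, 10 mM Mg acetate, 0.01% Tween-20, 0.05% BSA; 6-point qHTS titration about 60 µM downward; luminescence read.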
SMN2 splice enh = SMN2 splice variant enhancement | HEK293 SMN2-luciferase splicing reporter, luminescence, 30-36 h | Potency, µM (doses to about 46.1 µM), inactives show at the top dose activity change, positive = activation, actives largely listed as activators | 210,000 tested, 2.8% active; note: % of control where 0% means no effect; nearly all actives have a fitted effect of over 55% in size
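qHTS luciferase splicing reporter: luminescence rises when SMN2 exon 7 is included in transfected HEK293 cells. Compound exposure lasted 30-36 h at 37C, with 4.5 mM final sodium butyrate as control, followed by a ONE-Glo read.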
ELG1 genotox = induces genotoxicity in HEK293T cells with luciferase-tagged ELG1 | Potency, µM (titrated, usually from 46 µM), inactives show at the top dose activity change, positive = activation, hits mostly activators | HEK293T ELG1-luciferase reporter, luminescence, 16 h | 330,000 tested, 1.3% active; note: % of control where 0% means no effect; nearly all actives have a fitted effect of over 60% in size
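Reporter readout depends on ELG1 protein level, which increases with genetic stress. After 16 hr compound exposure at 37 °C, luciferase activity was quantified using ONE-Glo.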
NPC1 promoter act = NPC1 promoter activation. AID 485313. Huh7 NPC1 promoter luciferase reporter, 24 h. Potency, µM (highest dose often 9.22 µM), for the others: at the top dose activation, hits mostly activators. 320,000 tested, 2.4% active; note: % of control where 0% means no effect; nearly all actives have a fitted effect of over 60% in size
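Cells: Huh7 expressing luciferase under the NPC1 promoter, 1500/well. Seeded 2 h, compound added, incubated 24 h at 37 °C. Luciferase reagent, 10 min ambient, then luminescence.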
* hit, by the source's call; [ ] = another dose, or the depositor's remark. Calls come from the whole dose curve; as a rule, active = well fitted curve in the direction sought with a large enough effect; inconclusive = small, poorly fitted or top-dose-only effect, or another doubt; inactive = no such curve, though single readings can be large; an effect the other way counts as inactive or inconclusive. Potency is the fitted concentration of half-maximal effect.

What do the screens show for `COc1cccc(-c2csc(N3CCC(C(N)=O)CC3)n2)c1`?
FLuc counter: 16.9µM*

How did Cc1oc(/N=C/c2ccccc2)c(C#N)c1C do in these assays?
Rab9 prom act: 3.5%; FLuc counter: 12µM*; ELG1 genotox: 0.6%; NPC1 promoter act: 2.1%

What do the screens show for `CCOc1ccc(N2C(=O)/C(=C\c3ccccc3OC)S(=O)(=O)C2c2cccc([N+](=O)[O-])c2)cc1` (stereo not drawn)?
Luc counter: 1.6%; Rab9 prom act: -2.1%; FLuc counter: 3.9%; SMN2 splice enh: -2.8%; ELG1 genotox: 0.6%; NPC1 promoter act: -4.5%

What do the screens show for `Fc1ccc(-n2nnc(-c3cccnc3)n2)cc1`?
Rab9 prom act: 3.16µM*; FLuc counter: 15.1µM*; ELG1 genotox: inconclusive; NPC1 promoter act: inconclusive

Results for CCOc1ccc(NC(=O)CN(C)Cc2ccc3c(c2)OCO3)cc1S(=O)(=O)N1CCCC1 ?
Rab9 prom act: -3.6%; FLuc counter: 1.9%; ELG1 genotox: -0.1%; NPC1 promoter act: 1.6%

Results for Cc1cc(OCc2cc(C(=O)N(C)CCc3cnn(C)c3)no2)cc(C)c1Cl ?
Rab9 prom act: 3.16µM*; FLuc counter: 8.49µM*; ELG1 genotox: inconclusive; NPC1 promoter act: 2.82µM*

What do the screens show for `COc1ccc2nc(/N=C/c3c(C)[nH]n(-c4ccc(C)cc4)c3=O)sc2c1`?
Luc counter: 10µM*; Rab9 prom act: 21.6%; FLuc counter: 7.57µM*; SMN2 splice enh: inconclusive; ELG1 genotox: 4.1%; NPC1 promoter act: 11.4%

Results for CCn1c(SCC(=O)Nc2ccc3c(c2)OCCO3)nnc1-c1ccco1 ?
Luc counter: 2.6%; Rab9 prom act: 2.9%; FLuc counter: 15.1µM*; SMN2 splice enh: -8.3%; ELG1 genotox: -2.0%; NPC1 promoter act: -1.2%

Results for C=CCc1cccc2cc(C(=O)Nc3ccc(F)cc3)c(=O)oc12 ?
Luc counter: -3.8%; Rab9 prom act: inconclusive; FLuc counter: -14.3%; SMN2 splice enh: 6.7%; ELG1 genotox: inconclusive; NPC1 promoter act: inconclusive

Results for COc1ccc(N2CCN(CC(O)COc3ccc(C(C)C)c(C)c3)CC2)cc1 (stereo not drawn) ?
FLuc counter: 5.4%; SMN2 splice enh: -15.7%

How did O=C(NCCc1ccccc1)c1cccc(N2CCCC2=O)c1 do in these assays?
Rab9 prom act: 0.316µM*; FLuc counter: 2.13µM*; ELG1 genotox: inconclusive; NPC1 promoter act: 0.501µM*

What do the screens show for `CCO[C@H]1OC(C(=O)N2CCOCC2)=C[C@@H](C2CC2)[C@@H]1CCCO`?
Rab9 prom act: 2.3%; FLuc counter: -0.6%; ELG1 genotox: 1.9%; NPC1 promoter act: -1.3%

Results for COc1ccc(NC(=O)c2ccc3c(c2)CCN3S(=O)(=O)c2ccc(C)cc2)cc1Cl ?
FLuc counter: -6.8%; SMN2 splice enh: 3.3%

Results for C/C(=N\NC(=O)C(=O)Nc1cccc(C(F)(F)F)c1)c1ccc(Cl)s1 ?
Luc counter: -6.2%; Rab9 prom act: 3.0%; FLuc counter: 2.0%; SMN2 splice enh: -17.4%; ELG1 genotox: -0.8%; NPC1 promoter act: 0.3%

Results for Cc1ccc(-c2nnc(Nc3ccc(Cl)cc3)c3ccccc23)cc1S(=O)(=O)N1CCOCC1 ?
FLuc counter: -9.4%; SMN2 splice enh: 10.2%

How did CCOc1ccc(NC(=O)CC2CC(C)(C)OC2=O)cc1 (stereo not drawn) do in these assays?
Luc counter: -4.4%; Rab9 prom act: 1.0%; FLuc counter: -1.7%; SMN2 splice enh: -2.8%; ELG1 genotox: 1.5%; NPC1 promoter act: 0.4%

What do the screens show for `COc1ccc(NC(=O)c2nc3ccccc3s2)cc1`?
Luc counter: 8.91µM*; Rab9 prom act: 1.58µM*; FLuc counter: 1.07µM*; SMN2 splice enh: inconclusive; ELG1 genotox: 1.3µM*; NPC1 promoter act: 3.55µM*

What do the screens show for `O=c1oc(-c2cccnc2)nc2ccccc12`?
Luc counter: -5.1%; Rab9 prom act: 4.0%; FLuc counter: 3.0%; SMN2 splice enh: -13.3%; ELG1 genotox: 0.3%; NPC1 promoter act: -2.8%

Results for Cc1c(-c2nnc(SCC(=O)Nc3ccc(Cl)cc3)o2)nnn1-c1ccc(F)cc1 ?
FLuc counter: -2.6%

What do the screens show for `COc1cc(SC)ccc1C(=O)Nc1ccc(OCC(=O)N2CCOCC2)cc1`?
Rab9 prom act: 1.78µM*; FLuc counter: 0.477µM*; ELG1 genotox: inconclusive; NPC1 promoter act: 2.82µM*

How did CN(CCCNC(=O)c1cccc(N2CCCC2=O)c1)c1ccccc1 do in these assays?
Luc counter: 8.8%; Rab9 prom act: 0.4%; FLuc counter: -5.9%; SMN2 splice enh: 3.16µM*; ELG1 genotox: -1.0%; NPC1 promoter act: 0.7%

How did CCCCn1nnc(NC(=O)c2cc3ccccc3o2)n1 do in these assays?
Luc counter: -0.2%; Rab9 prom act: 1.58µM*; FLuc counter: inconclusive; SMN2 splice enh: inconclusive; ELG1 genotox: 6.51µM*; NPC1 promoter act: 3.16µM*

What do the screens show for `O=C(Nc1nc2cc3c(cc2s1)OCO3)C1CC1`?
Rab9 prom act: 27.5%; FLuc counter: inconclusive; ELG1 genotox: 9.0%; NPC1 promoter act: inconclusive

What do the screens show for `CN(C(=O)c1cc2c(=O)n3ccccc3nc2n1C)C1CCCCC1`?
Rab9 prom act: 3.16µM*; FLuc counter: 12µM*; ELG1 genotox: 4.61µM*; NPC1 promoter act: 2µM*

Results for CCn1c(CN2CCOCC2)nc2cc(NC(=O)c3ccccc3[N+](=O)[O-])ccc21 ?
FLuc counter: -0.3%

How did O=C(Nc1nnc(SCC(=O)N2CCCc3ccccc32)s1)c1ccc2ccccc2c1 do in these assays?
Luc counter: 0.0%; Rab9 prom act: 2.82µM*; FLuc counter: 1.2µM*; SMN2 splice enh: 11.2µM*; ELG1 genotox: inconclusive; NPC1 promoter act: inconclusive

Results for O=c1oc(-c2ccc([N+](=O)[O-])cc2)nc2ccccc12 ?
Luc counter: -4.5%; Rab9 prom act: 13.5%; FLuc counter: -9.6%; SMN2 splice enh: 0.7%; ELG1 genotox: 11.1%; NPC1 promoter act: 10.6%
